In PubChem BioAssay (Tox21) one finds Potency data, which are given here for seven molecules.

The nature of test [1]: Nuclear factor erythroid 2-related factor 2/antioxidant responsive element (Nrf2/ARE) small molecule agonists: qHTS cell viability counter screen in human keratinocytes (AID 1919968; active = well fitted curve in the direction sought with a large enough effect in the repeat runs; an effect the other way counts as inactive or inconclusive; also: nearly all actives have a fitted effect of over 55% in size). In short, it runs like this:
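Viability counter-screen: KeratinoSens reporter cells, DMSO-delivered compounds, 23 h at 37 C, CellTiter-Fluor fluorescence.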
A general note: qHTS replaces the single test concentration by a dilution series.

Test [2] in a line: Nuclear factor erythroid 2-related factor 2/antioxidant responsive element (Nrf2/ARE) small molecule agonists: luciferase reporter gene qHTS assay in human keratinocytes (AID 1919969). Also: nearly all actives have a fitted effect of over 35% in size. For orientation: Reporter assays use an easily measured gene product as a stand-in for the process of interest.
Test [3] deals with Gonadotropin-releasing hormone receptor (Homo sapiens) (UniProt P30968). The test can be described thus: Human gonadotropin-releasing hormone receptor (GnRHR) small molecule agonists, calcium flux assay in GnRHR-HEK293 cells (AID 1920063). Also: nearly all actives have a fitted effect of over 35% in size. In short, it runs like this: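 Tox21-format agonist screen using human GnRHR-expressing HEK293 cells and a fluorescent calcium dye; kinetic 3-min fluorescence reading after compound addition, 15-point concentration series run in triplicate.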
Sequence of Gonadotropin-releasing hormone receptor (Homo sapiens) (P30968 whole entry, looked up): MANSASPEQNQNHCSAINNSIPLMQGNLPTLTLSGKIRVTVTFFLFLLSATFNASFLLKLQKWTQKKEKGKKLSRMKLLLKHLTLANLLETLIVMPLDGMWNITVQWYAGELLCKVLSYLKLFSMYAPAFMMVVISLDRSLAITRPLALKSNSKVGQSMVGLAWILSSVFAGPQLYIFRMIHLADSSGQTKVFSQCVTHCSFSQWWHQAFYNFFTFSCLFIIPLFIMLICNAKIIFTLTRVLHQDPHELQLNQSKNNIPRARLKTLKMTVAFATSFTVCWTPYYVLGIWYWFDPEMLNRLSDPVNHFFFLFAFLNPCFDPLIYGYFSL
On the technique in general: Calcium flux is commonly read through the fluorescence of an indicator in the cells.

Test [4] has as its target KiSS-1 receptor (Homo sapiens) (UniProt Q969F8). In words: Human kisspeptin (KISS1R) small molecule agonists, calcium flux assay in KISS1R-HEK293 cells (AID 1920064; active = well fitted curve in the direction sought with a large enough effect in the repeat runs; an effect the other way counts as inactive or inconclusive). In short, it runs like this: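 Intracellular calcium mobilization in KISS1R-HEK293 cells was recorded by fluorescence (Ex/Em 480/540) for 3 min following compound addition to cells pre-loaded 1 h with calcium dye.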

A short description of test [5]: G protein-coupled receptor (GPCR) small molecule agonists, calcium flux assay: HEK293 wild type cell line counter screen (AID 1920065). In short, it runs like this: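 In this agonist-mode screen, ATP is the positive control and DMSO the vehicle. Cells grow 18 h before a 1 h dye incubation at 37 C; signal is taken at Ex/Em 480/540 over 3 min.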
Test [6] in a line: p53 small molecule agonists, cell-based qHTS assay with human liver microsomes (AID 1963577).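 Also: p53 response element beta-lactamase reporter cells with liver microsomes plus NADPH.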 In short, it runs like this:
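With metabolic activation: human liver microsomes (0.5 mg/mL final) plus NADPH (0.5 mg/mL final) added alongside compounds to p53RE-bla cells; 16 h 37 C exposure; beta-lactamase read by LiveBLAzer fluorescence.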

A short description of test [7]: p53 small molecule agonists, cell-based qHTS assay with rat liver microsomes (AID 1963578). In short, it runs like this:
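Metabolic activation by rat liver microsomes and NADPH, each 0.5 mg/mL final, added right after compounds to p53RE-bla reporter cells (4,000/well, plated 5 h earlier). 16 h at 37 C, then LiveBLAzer substrate for 2 h at room temperature in the dark; fluorescence read-out.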

Test [8] can be described thus: p53 small molecule agonists, cell-based qHTS assay with human liver microsomes: qHTS cell viability counter screen (AID 1963579). Also: nearly all actives have a fitted effect of over 45% in size. In short, it runs like this: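 Metabolic activation used human liver microsomes and NADPH, both 0.5 mg/mL final, over 16 hours at 37 C on p53RE-bla cells (4,000/well). Cytotoxicity measured by CellTiter-Glo luminescence, 30 min at room temperature.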

The nature of test [9]: p53 small molecule agonists, cell-based qHTS assay with rat liver microsomes: qHTS cell viability counter screen (AID 1963580). Also: nearly all actives have a fitted effect of over 45% in size. In short, it runs like this: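 p53RE-bla HCT-116 cells (4,000/well) rested 5 h at 37 C, then given Tox21 compounds in DMSO with rat liver microsomes (0.5 mg/mL final) plus NADPH (0.5 mg/mL final) for 16 h at 37 C. Viability read by CellTiter-Glo luminescence after 30 min at room temperature.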

Test [10] is described as follows: p53 small molecule agonists, cell-based qHTS assay: qHTS cell viability counter screen (AID 1963581). Also: nearly all actives have a fitted effect of over 45% in size. Also: potency is read from the fitted curve at half-maximal effect. In short, it runs like this: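 Compounds are pinned onto HCT-116 p53RE-bla cells and left 16 h at 37 C. Following the reporter FRET read, ATP is quantified by CellTiter-Glo luminescence after 30 min at room temperature.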
Test [11] in a line: p53 small molecule agonists, cell-based qHTS assay (AID 1963582; active = well fitted activation curve with a large enough effect in the signal ratio in the repeat runs, not every such curve was filed as active; the % refers to the signal ratio). In short, it runs like this:
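Agonist activity was scored from beta-lactamase FRET fluorescence in p53RE-bla cells treated 16 h at 37 C with compounds in DMSO, substrate incubation being 2 h at room temperature.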

Test [12] concerns the target 5-hydroxytryptamine receptor 2A (Homo sapiens) (UniProt P28223). The test can be described thus: 5-hydroxytryptamine receptor 2A (HTR2A) small molecule antagonists, cell-based qHTS assay (AID 1963586). Also: nearly all actives have a fitted effect of over 45% in size. In short, it runs like this: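 Antagonist-mode intracellular calcium assay: DOI (4 nM) added after 5 min compound pre-incubation at room temperature to dye-loaded HTR2A-CHO cells. Fluorescence followed for 3 min, sampled every second.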

Test [13] has the same target. The test can be described thus: 5-hydroxytryptamine receptor 2A (HTR2A) small molecule agonists, cell-based qHTS assay (AID 1963587). Also: nearly all actives have a fitted effect of over 30% in size. In short, it runs like this: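 HTR2A-CHO cells, plated 18 h at 37 C/5% CO2, dye-loaded 1 h at 37 C; compounds in DMSO added by pin tool (agonist mode). Intracellular calcium flux read as kinetic fluorescence on FDSS over 2 min at 1 s intervals.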

Test [14] addresses Muscarinic acetylcholine receptor M1 (Homo sapiens) (UniProt P11229). In words: Cholinergic receptor muscarinic 1 (CHRM1) small molecule antagonists, cell-based qHTS assay (AID 1963588). Also: nearly all actives have a fitted effect of over 40% in size. In short, it runs like this: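 CHRM1-CHO calcium-flux assay, antagonist mode. Cells were seeded 18 h, dye-loaded 1 h at 37 C and given compound for 5 min at RT, then acetylcholine was added at 50nM. FDSS fluorescence was read 3 min; 15 concentrations, three runs.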

For test [15] the target is unchanged. In words: Cholinergic receptor muscarinic 1 (CHRM1) small molecule agonists, cell-based qHTS assay (AID 1963589). Also: nearly all actives have a fitted effect of over 35% in size. In short, it runs like this: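 Stable CHRM1-CHO cells (human receptor) were incubated 18 h, dye-loaded for 1 h at 37 C and exposed to test compounds for agonist activity, with calcium-dependent fluorescence followed kinetically.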
Test [16] in a line: cAMP Responsive Elements (CRE) small molecule agonists, cell-based qHTS assay (AID 1963590). In short, it runs like this:
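FRET-based beta-lactamase readout (LiveBLAzer B/G, 2 h RT) quantified CRE activation in HEK 293T CRE-bla cells after 3 h treatment with DMSO-dissolved compounds.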

The nature of test [17]: cAMP Responsive Elements (CRE) small molecule antagonists, cell-based qHTS assay (AID 1963591; active = well fitted inhibition curve with a large enough effect in the signal ratio in the repeat runs, not every such curve was filed as active; the % refers to the signal ratio). In short, it runs like this:
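qHTS in CRE-bla HEK 293T cells: compound in DMSO, then 0.25 uM NKH477 (final), 3 h at 37 °C/5% CO2; beta-lactamase FRET read-out after 2 h substrate incubation.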

Test [18] addresses Beta-2 adrenergic receptor (Homo sapiens) (UniProt P07550). In words: Adrenergic beta2 receptor (ADRB2) small molecule antagonists, cell-based qHTS assay (AID 1963592). Also: series mostly up to about 92 µM; nearly all actives have a fitted effect of over 50% in size. In short, it runs like this: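 Cells (CHO, stable ADRB2 overexpression) incubated 18-20hr at 37C; compounds added from DMSO; agonist mix (1nM isoproterenol, 100uM IBMX, 25uM Ro-20-1724) added; 0.5hr RT; d2-cAMP and anti-cAMP-cryptate added; 1hr RT; 665/615 nm read.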

Test [19] concerns the target D(2) dopamine receptor (Homo sapiens) (UniProt P14416). In words: Dopamine D2 receptor (DRD2) small molecule agonists, cell-based qHTS assay (AID 1963594). Also: nearly all actives have a fitted effect of over 35% in size. In short, it runs like this: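 HEK293 cells stably expressing DRD2 were cultured 24 h at 37 C, then given Ro20-1724 (0.1 mM final) and compounds for 10 min at room temperature. NKH477 (200nM) was then added for 30 min. cAMP was read by HTRF.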

The target is the same in test [20]. In words: Dopamine D2 receptor (DRD2) small molecule antagonists, cell-based qHTS assay (AID 1963595; active = well fitted inhibition curve with a large enough effect in the signal ratio in the repeat runs, with a control signal flat; the % refers to the signal ratio). In short, it runs like this:
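HTRF cAMP read-out at 665 and 620 nm emission (340 nm excitation). Antagonist mode: compounds were tested against 12 nM quinpirole in DRD2-HEK293 cells, with 200 nM NKH477 raising cAMP and 0.1 mM Ro20-1724 blocking its breakdown.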

Values joined by “and” are separate entries in the source; they are usually repeats but may differ in a detail not shown here. Equal values may be shown once. Inconclusive results are not listed. The source holds several records for some structures; these can differ, active in one and inactive in another. Active and inactive are the calls of the source. Unless noted, calls follow the shape of the full dose curve.

Sequence of D(2) dopamine receptor (Homo sapiens) (P14416 whole entry, looked up): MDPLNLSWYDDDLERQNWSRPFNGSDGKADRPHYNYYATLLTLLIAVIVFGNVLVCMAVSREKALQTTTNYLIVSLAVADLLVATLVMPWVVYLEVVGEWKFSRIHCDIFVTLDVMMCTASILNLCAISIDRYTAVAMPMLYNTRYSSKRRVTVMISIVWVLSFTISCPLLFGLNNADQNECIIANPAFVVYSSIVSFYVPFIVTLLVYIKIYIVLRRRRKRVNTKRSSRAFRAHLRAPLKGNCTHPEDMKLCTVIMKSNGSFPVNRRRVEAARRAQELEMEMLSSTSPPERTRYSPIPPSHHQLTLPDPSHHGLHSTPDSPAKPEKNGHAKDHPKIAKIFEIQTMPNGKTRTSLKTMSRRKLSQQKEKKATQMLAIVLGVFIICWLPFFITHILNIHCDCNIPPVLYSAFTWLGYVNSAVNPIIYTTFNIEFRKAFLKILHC
Sequence of Beta-2 adrenergic receptor (Homo sapiens) (P07550 whole entry, looked up): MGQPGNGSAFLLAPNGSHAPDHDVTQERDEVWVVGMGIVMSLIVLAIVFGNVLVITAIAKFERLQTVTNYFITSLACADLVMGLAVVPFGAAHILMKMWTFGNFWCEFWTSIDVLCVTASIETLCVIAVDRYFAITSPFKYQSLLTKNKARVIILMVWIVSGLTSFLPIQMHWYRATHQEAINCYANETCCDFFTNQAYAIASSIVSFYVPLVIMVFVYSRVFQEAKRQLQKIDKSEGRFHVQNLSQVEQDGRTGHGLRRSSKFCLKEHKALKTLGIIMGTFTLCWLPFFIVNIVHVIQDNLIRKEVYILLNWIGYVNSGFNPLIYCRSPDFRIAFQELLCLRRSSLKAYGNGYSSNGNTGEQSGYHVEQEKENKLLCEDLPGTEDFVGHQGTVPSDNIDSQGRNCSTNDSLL
Sequence of KiSS-1 receptor (Homo sapiens) (Q969F8 whole entry, looked up): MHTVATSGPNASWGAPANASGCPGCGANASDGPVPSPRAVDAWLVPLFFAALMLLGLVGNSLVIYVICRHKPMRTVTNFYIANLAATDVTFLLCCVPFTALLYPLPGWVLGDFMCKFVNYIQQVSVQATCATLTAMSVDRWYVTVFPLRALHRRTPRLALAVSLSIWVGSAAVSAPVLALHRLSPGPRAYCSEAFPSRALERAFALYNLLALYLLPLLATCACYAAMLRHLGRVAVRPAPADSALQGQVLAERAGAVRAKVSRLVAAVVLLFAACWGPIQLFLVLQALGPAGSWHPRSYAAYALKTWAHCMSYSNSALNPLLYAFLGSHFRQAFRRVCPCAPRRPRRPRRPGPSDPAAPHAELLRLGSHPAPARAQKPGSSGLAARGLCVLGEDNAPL
Sequence of Muscarinic acetylcholine receptor M1 (Homo sapiens) (P11229 whole entry, looked up): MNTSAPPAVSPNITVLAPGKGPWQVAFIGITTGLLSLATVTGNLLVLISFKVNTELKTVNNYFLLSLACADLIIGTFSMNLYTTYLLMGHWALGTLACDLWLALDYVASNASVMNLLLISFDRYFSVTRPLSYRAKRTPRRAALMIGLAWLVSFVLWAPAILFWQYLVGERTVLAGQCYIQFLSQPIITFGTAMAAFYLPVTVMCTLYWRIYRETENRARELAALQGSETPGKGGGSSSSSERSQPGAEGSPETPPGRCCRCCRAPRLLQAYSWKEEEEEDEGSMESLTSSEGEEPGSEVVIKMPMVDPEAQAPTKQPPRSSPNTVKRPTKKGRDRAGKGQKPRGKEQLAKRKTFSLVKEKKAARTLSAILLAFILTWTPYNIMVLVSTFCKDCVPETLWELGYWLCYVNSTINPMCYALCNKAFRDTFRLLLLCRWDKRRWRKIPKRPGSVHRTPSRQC
Sequence of 5-hydroxytryptamine receptor 2A (Homo sapiens) (P28223 whole entry, looked up): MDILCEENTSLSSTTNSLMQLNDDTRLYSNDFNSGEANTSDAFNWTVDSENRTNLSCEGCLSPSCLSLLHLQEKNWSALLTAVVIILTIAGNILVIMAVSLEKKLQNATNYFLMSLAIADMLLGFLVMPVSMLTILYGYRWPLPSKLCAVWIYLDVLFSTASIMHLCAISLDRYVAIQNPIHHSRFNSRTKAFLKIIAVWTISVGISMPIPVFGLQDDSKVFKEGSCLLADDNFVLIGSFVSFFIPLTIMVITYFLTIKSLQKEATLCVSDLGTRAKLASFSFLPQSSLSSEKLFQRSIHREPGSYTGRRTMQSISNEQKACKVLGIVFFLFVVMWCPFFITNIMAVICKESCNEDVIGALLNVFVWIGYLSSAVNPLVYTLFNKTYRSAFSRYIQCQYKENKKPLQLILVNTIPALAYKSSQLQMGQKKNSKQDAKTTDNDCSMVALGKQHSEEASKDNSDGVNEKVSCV

For `CN(C)CCOCCN(C)C`, the Potency entry in [1], in [2], in test [3], in test [4], in test [5] and in test [6] was “inactive” in each case. The Potency entry in test [7], in test [8], in test [9], in [10], in [11] and in test [12] was “inactive” in each case. Moreover, the Potency entry in [13], in test [14], in [15], in test [16], in test [17] and in test [18] was “inactive” each time. Moreover, the Potency entry in test [19] and in test [20] was “inactive” each time.
In the case of `CC(=O)OC(C)C`, the Potency result in [1], in test [2], in test [3], in test [4], in [5] and in [6] was “inactive” throughout. Also, the Potency entry in test [7], in test [8], in [9], in test [10], in [11] and in test [12] was “inactive” in each case. In addition, the Potency entry in test [13], in [14], in test [15], in test [16], in test [17] and in test [18] was “inactive” in each case. For the same molecule, in test [19], the Potency result was “inactive”.
On to `CCOC(=O)NNc1nncc2ccccc12`, for which the Potency result in [1], in test [2], in [3], in [4], in test [5] and in test [6] was “inactive” each time. Moreover, the Potency result in test [7], in test [8], in test [9], in test [10], in test [11] and in test [12] was “inactive” throughout. The Potency result in test [13], in [14], in test [15], in test [16], in [17] and in test [18] was “inactive” throughout. Moreover, the Potency result in [19] and in test [20] was “inactive” in each case.
With `COC(=O)/C=C\C(=O)OC`, the Potency entry in [1], in test [2], in test [3], in test [4], in test [5] and in test [6] was “inactive” each time. Moreover, the Potency result in test [7], in test [8], in [9], in test [10], in test [11] and in [12] was “inactive” throughout. For the same molecule, the Potency entry in [13], in [14], in test [15], in test [16], in test [17] and in test [18] was “inactive” throughout. In addition, the Potency entry in [19] and in [20] was “inactive” each time.
Take `CCCCCCCC(=O)O`: the Potency result in test [1], in test [2], in test [3], in test [4], in [5] and in test [6] was “inactive” throughout. For the same molecule, the Potency result in test [7], in test [8], in test [9], in [10], in test [11] and in [12] was “inactive” throughout. The Potency entry in test [13], in test [14], in [15], in [16], in test [17] and in test [18] was “inactive” in each case. For the same molecule, the Potency entry in [19] and in [20] was “inactive” in each case.
`CC1=CC(C)(C)Nc2ccccc21`: the Potency entry in test [1], in [2], in test [3], in test [4], in test [5] and in test [6] was “inactive” each time. Further, the Potency entry in test [7], in [8], in test [9], in test [10], in [11] and in test [12] was “inactive” each time. In addition, the Potency entry in test [13], in [14], in [15], in [16], in test [17] and in test [18] was “inactive” in each case. Further, the Potency entry in [19] and in [20] was “inactive” each time.
In the case of `Clc1cc(Cl)c(Cl)cc1Cl`, the Potency entry in test [1], in [2], in [3], in test [4], in [5] and in [6] was “inactive” in each case. The Potency entry in test [7], in test [8], in [9], in test [11], in test [12] and in [13] was “inactive” in each case. In addition, the Potency result in test [14], in test [15], in test [16], in test [17], in [18] and in test [19] was “inactive” throughout. For the same molecule, in test [20], the Potency result was “inactive”. Moreover, the Potency entry in [10] was “inactive and 16.2 µM (active)”.
